Data on 27 molecules can be found in publication PMC9911399, “Two distinct binding modes provide the RNA-binding protein RbFox with extraordinary sequence specificity”.

Changes are numbered by the printed parent chain; changes in the protein carry UniProt numbers. In all, about 16,000 sequences were measured (“ka relative to ugcaugu”: median about 0.096, highest 2% from about 0.35 on). The list comes from a sample in which the highest values are over-represented; it also holds similar and randomly drawn sequences.

B1: GCUACCU (DNA:RNA)
RNA: GGGAGACCGGAAUUCAGAUUGUCCGCUACCUUUAAAUCCCGUCGUAGCCACCA
DNA 1: CAATCTGAATTCCGGTCTCCC
DNA 2: TGGTGGCTACGACGGGATT
B2: CCGCCGU (DNA:RNA)
RNA: B1 RNA with G25C, U27G, A28C, C30G
DNA 1: CAATCTGAATTCCGGTCTCCC
DNA 2: TGGTGGCTACGACGGGATT
B3: AUGCGAA (DNA:RNA)
RNA: GGGAGACCGGAAUUCAGAUUGUCCAUGCGAAUUAAAUCCCGUCGUAGCCACCA
DNA 1: CAATCTGAATTCCGGTCTCCC
DNA 2: TGGTGGCTACGACGGGATT
B4: CUGUCGA (DNA:RNA)
RNA: B3 RNA with A25C, C28U, G29C, A30G
DNA 1: CAATCTGAATTCCGGTCTCCC
DNA 2: TGGTGGCTACGACGGGATT
B5: AAGGGCC (DNA:RNA)
RNA: B3 RNA with U26A, C28G, A30C, A31C
DNA 1: CAATCTGAATTCCGGTCTCCC
DNA 2: TGGTGGCTACGACGGGATT
B6: CUCUACC (DNA:RNA)
RNA: B3 RNA with A25C, G27C, C28U, G29A, A30C, A31C
DNA 1: CAATCTGAATTCCGGTCTCCC
DNA 2: TGGTGGCTACGACGGGATT
B7: UAGCGCA (DNA:RNA)
RNA: B3 RNA with A25U, U26A, A30C
DNA 1: CAATCTGAATTCCGGTCTCCC
DNA 2: TGGTGGCTACGACGGGATT
B8: UCGUAUG (DNA:RNA)
RNA: B3 RNA with A25U, U26C, C28U, G29A, A30U, A31G
DNA 1: CAATCTGAATTCCGGTCTCCC
DNA 2: TGGTGGCTACGACGGGATT
B9: UCGUCCG (DNA:RNA)
RNA: B1 RNA with G25U, U27G, A28U, U31G
DNA 1: CAATCTGAATTCCGGTCTCCC
DNA 2: TGGTGGCTACGACGGGATT
B10: CGUAUGA (DNA:RNA)
RNA: B1 RNA with G25C, C26G, C29U, C30G, U31A
DNA 1: CAATCTGAATTCCGGTCTCCC
DNA 2: TGGTGGCTACGACGGGATT
B11: GUUAUGA (DNA:RNA)
RNA: B1 RNA with C26U, C29U, C30G, U31A
DNA 1: CAATCTGAATTCCGGTCTCCC
DNA 2: TGGTGGCTACGACGGGATT
B12: GGUAUGA (DNA:RNA)
RNA: B1 RNA with C26G, C29U, C30G, U31A
DNA 1: CAATCTGAATTCCGGTCTCCC
DNA 2: TGGTGGCTACGACGGGATT
B13: GUCCUCG (DNA:RNA)
RNA: B3 RNA with A25G, G27C, G29U, A30C, A31G
DNA 1: CAATCTGAATTCCGGTCTCCC
DNA 2: TGGTGGCTACGACGGGATT
B14: UAGUCAA (DNA:RNA)
RNA: B3 RNA with A25U, U26A, C28U, G29C
DNA 1: CAATCTGAATTCCGGTCTCCC
DNA 2: TGGTGGCTACGACGGGATT
B15: GUUGUUC (DNA:RNA)
RNA: B1 RNA with C26U, A28G, C29U, C30U, U31C
DNA 1: CAATCTGAATTCCGGTCTCCC
DNA 2: TGGTGGCTACGACGGGATT
B16: UGAAUCG (DNA:RNA)
RNA: B1 RNA with G25U, C26G, U27A, C29U, U31G
DNA 1: CAATCTGAATTCCGGTCTCCC
DNA 2: TGGTGGCTACGACGGGATT
B17: GGAUCGC (DNA:RNA)
RNA: B1 RNA with C26G, U27A, A28U, C30G, U31C
DNA 1: CAATCTGAATTCCGGTCTCCC
DNA 2: TGGTGGCTACGACGGGATT
B18: CGAAUCG (DNA:RNA)
RNA: B1 RNA with G25C, C26G, U27A, C29U, U31G
DNA 1: CAATCTGAATTCCGGTCTCCC
DNA 2: TGGTGGCTACGACGGGATT
B19: GAAAUCG (DNA:RNA)
RNA: B1 RNA with C26A, U27A, C29U, U31G
DNA 1: CAATCTGAATTCCGGTCTCCC
DNA 2: TGGTGGCTACGACGGGATT
B20: GAAUCGU (DNA:RNA)
RNA: B1 RNA with C26A, U27A, A28U, C30G
DNA 1: CAATCTGAATTCCGGTCTCCC
DNA 2: TGGTGGCTACGACGGGATT
B21: UGAACCG (DNA:RNA)
RNA: B1 RNA with G25U, C26G, U27A, U31G
DNA 1: CAATCTGAATTCCGGTCTCCC
DNA 2: TGGTGGCTACGACGGGATT
B22: GAAUCCG (DNA:RNA)
RNA: B1 RNA with C26A, U27A, A28U, U31G
DNA 1: CAATCTGAATTCCGGTCTCCC
DNA 2: TGGTGGCTACGACGGGATT
B23: CGAUCGC (DNA:RNA)
RNA: B1 RNA with G25C, C26G, U27A, A28U, C30G, U31C
DNA 1: CAATCTGAATTCCGGTCTCCC
DNA 2: TGGTGGCTACGACGGGATT
B24: UGAAUUG (DNA:RNA)
RNA: B1 RNA with G25U, C26G, U27A, C29U, C30U, U31G
DNA 1: CAATCTGAATTCCGGTCTCCC
DNA 2: TGGTGGCTACGACGGGATT
B25: GAAUCGC (DNA:RNA)
RNA: B1 RNA with C26A, U27A, A28U, C30G, U31C
DNA 1: CAATCTGAATTCCGGTCTCCC
DNA 2: TGGTGGCTACGACGGGATT
B26: GAACCGU (DNA:RNA)
RNA: B1 RNA with C26A, U27A, A28C, C30G
DNA 1: CAATCTGAATTCCGGTCTCCC
DNA 2: TGGTGGCTACGACGGGATT
B27: GAAUUGU (DNA:RNA)
RNA: B1 RNA with C26A, U27A, A28U, C29U, C30G
DNA 1: CAATCTGAATTCCGGTCTCCC
DNA 2: TGGTGGCTACGACGGGATT

The target in this assay is T1, RBFOX1 RRM RbFoxmut (Fox-RRM*) (Homo sapiens, UniProt Q9NWB1 109-208, R118D;E147R;N151S;E152T).
T1 sequence: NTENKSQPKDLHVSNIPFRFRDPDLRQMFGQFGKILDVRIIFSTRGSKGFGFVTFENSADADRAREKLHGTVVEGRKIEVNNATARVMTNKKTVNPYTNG
Put plainly: EMSA; HiTS-Eq, 1 nM pool, 10 min; buffer printed only for the single-RNA assays: 10 mM Tris pH 7.5, 150 mM NaCl, 3.4 mM EDTA, 0.001% NP-40, 30 C. The following applies: tags: His6 N-terminal (pET28a); label: 5' 32P. The gist of the method:
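These values rest on relative association constants, computed from read-count changes of each RNA species versus the control reaction and normalised to the cognate motif. Reads came from free RNA recovered by 8% native PAGE after purified RbFox RRM (wild type or mutant) at increasing concentrations was equilibrated for 10 min in 50 µL with 1 nM of a 5′-radiolabelled pool with 7 randomized nucleotides and DNA-annealed flanks.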
In general terms: A gel shift assay detects complexes by their altered migration in electrophoresis.
For B1, the binding signal is 0.0731 KA relative to UGCAUGU.
In the case of B2, the binding signal is 0.133 KA relative to UGCAUGU.
Consider B3, for which the binding signal was 0.131 KA relative to UGCAUGU.
The figure for B4 is 0.0775 KA relative to UGCAUGU; for B5 it is 0.148 KA relative to UGCAUGU; for B6 it is 0.0729 KA relative to UGCAUGU.
The figure for B7 is 0.124 KA relative to UGCAUGU; for B8 it is 0.87 KA relative to UGCAUGU.
For B9, the binding signal is 0.0959 KA relative to UGCAUGU.
The figure for B10 is 0.258 KA relative to UGCAUGU; for B11 it is 0.206 KA relative to UGCAUGU.
Take B12: the binding signal is 0.468 KA relative to UGCAUGU.
The figure for B13 is 0.114 KA relative to UGCAUGU; for B14 it is 0.0801 KA relative to UGCAUGU; for B15 it is 0.106 KA relative to UGCAUGU.
The figure for B16 is 0.363 KA relative to UGCAUGU; for B17 it is 0.23 KA relative to UGCAUGU; for B18 it is 0.374 KA relative to UGCAUGU.
The figure for B19 is 0.0585 KA relative to UGCAUGU.
As for B20, the binding signal is 0.576 KA relative to UGCAUGU.
The figure for B21 is 0.0911 KA relative to UGCAUGU.
As to B22, the binding signal is 0.219 KA relative to UGCAUGU.
The figure for B23 is 0.0736 KA relative to UGCAUGU; for B24 it is 0.174 KA relative to UGCAUGU.
Consider B25, for which the binding signal is 0.512 KA relative to UGCAUGU.
B26: the binding signal was 0.126 KA relative to UGCAUGU.
The figure for B27 is 0.192 KA relative to UGCAUGU.
